Laboratory results: ChEMBL document CHEMBL5606458, “ASAP - ZIKV NS2B-NS3 protease fluorescence single point” (2024)
Out of some 2,700 compounds screened, about 160 (5.9%) showed an effect of 50% or more. Only a selection was taken, and strong results are over-represented in it overall.

Target: Nonstructural protein 3 (Zika virus) (UniProt A0A024AXB9)
[1] = PRVABC59, Concentration 15.0 uM, Number of replicates 1.0
[2] = PRVABC59, Concentration 50.0 uM, Number of replicates 1.0

Chain of Nonstructural protein 3 (Zika virus) (A0A024AXB9 as listed by the source): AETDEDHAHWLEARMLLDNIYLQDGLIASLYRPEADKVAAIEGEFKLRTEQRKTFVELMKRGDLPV

SMILES: O=C(Nc1cccc(I)c1)c1cc(Cl)ccc1NS(=O)(=O)c1ccc(Oc2ccccc2Cl)cc1
- inhibition [1]: 48.1%

SMILES: O=C(Nc1ccc(I)cc1)c1cc(Cl)ccc1NS(=O)(=O)c1ccc(Oc2ccccc2Cl)cc1
- inhibition [1]: 58.1%

SMILES: Cc1cc(NC(=O)c2cc(Cl)ccc2NS(=O)(=O)c2ccc(Oc3ccccc3Cl)cc2)cc(C)c1Br
- inhibition [1]: 27.6%

SMILES: O=C(Nc1ccc2c(c1)OC(F)(F)O2)c1cc(Cl)ccc1NS(=O)(=O)c1ccc(Oc2ccccc2Cl)cc1
- inhibition [1]: 50%

SMILES: O=C(Nc1ccc2c(c1)OCCO2)c1cc(Cl)ccc1NS(=O)(=O)c1ccc(Oc2ccccc2Cl)cc1
- inhibition [1]: 63.8%

SMILES: Cc1cc(Br)cc(NC(=O)c2cc(Cl)ccc2NS(=O)(=O)c2ccc(Oc3ccccc3Cl)cc2)c1
- inhibition [1]: 53.6%

SMILES: O=C(Nc1ccc(I)c(F)c1)c1cc(Cl)ccc1NS(=O)(=O)c1ccc(Oc2ccccc2Cl)cc1
- inhibition [1]: 37.6%

SMILES: O=C(CNC(=O)c1cc(Cl)ccc1NS(=O)(=O)c1ccc(Oc2ccccc2Cl)cc1)c1ccccc1F
- inhibition [1]: 40.7%

SMILES: O=C(CNC(=O)c1cc(Cl)ccc1NS(=O)(=O)c1ccc(Oc2ccccc2Cl)cc1)c1ccc(O)cc1
- inhibition [1]: 52.2%

SMILES: O=C(Nc1cccc(Br)c1)c1cc(Cl)ccc1NS(=O)(=O)c1ccc(Oc2ccccc2Cl)cc1
- inhibition [1]: 43.8%

SMILES: O=C(CNC(=O)c1cc(Cl)ccc1NS(=O)(=O)c1ccc(Oc2ccccc2Cl)cc1)c1ccc([N+](=O)[O-])cc1
- inhibition [1]: 33%

SMILES: O=C(NCc1ccc2c(c1)OCCO2)c1cc(Cl)ccc1NS(=O)(=O)c1ccc(Oc2ccccc2Cl)cc1
- inhibition [1]: 24.8%

SMILES: Cc1cc(CO)c2cccc(Nc3cc(O)[nH]n3)c2n1
- inhibition (PRVABC59, Concentration 49.95 uM, Number of replicates 2.0, Standard deviation 1.761368724187627 %): 18.3%
- inhibition (PRVABC59, Concentration 99.9 uM, Number of replicates 2.0, Standard deviation 1.139118047569397 %): 23.8%

SMILES: Cn1cc(CNC(=O)c2ccccc2-c2cccnc2)cn1
- inhibition (PRVABC59, Concentration 49.5 uM, Number of replicates 2.0, Standard deviation 0.5877340250731194 %): 0.299%
- inhibition (PRVABC59, Concentration 99.01 uM, Number of replicates 2.0, Standard deviation 0.42986369479040104 %): -0.679%
- inhibition (PRVABC59, Concentration 198.0 uM, Number of replicates 2.0, Standard deviation 0.566811449656849 %): -0.69%

SMILES: O=Cc1ccc(N2CCC(C(=O)N[C@H](CO)[C@H](O)c3ccc([N+](=O)[O-])cc3)CC2)cc1
- inhibition [2]: 25.6%

SMILES: N#Cc1ccc(Cl)c(NC(=O)C2CCN(c3ccc(C=O)cc3)CC2)c1
- inhibition [2]: 23.1%

SMILES: O=Cc1ccc(N2CCC(C(=O)NCc3ccccc3-n3cccn3)CC2)cc1
- inhibition (PRVABC59, Concentration 10.0 uM, Number of replicates 1.0): 21.4%

SMILES: N=C(N)NC[C@@H]1CCCN(C(=O)[C@H](Cc2ccc(CN)cc2)NC(=O)c2ccccc2)C1
- inhibition (PRVABC59, Concentration 49.5 uM, Number of replicates 2.0, Standard deviation 0.6960698702606968 %): 2.68%
- inhibition (PRVABC59, Concentration 99.01 uM, Number of replicates 2.0, Standard deviation 1.1872902095434084 %): 12.8%
- inhibition (PRVABC59, Concentration 198.0 uM, Number of replicates 2.0, Standard deviation 0.3804343133987339 %): 26.8%

SMILES: CN(C)CCN(Cc1ccccc1)C(=O)c1cc(Cl)ccc1NS(=O)(=O)c1ccc(Oc2ccccc2Cl)cc1
- inhibition [1]: 15.1%

SMILES: Cc1ccc2ccccc2c1NC(=O)C1CCN(c2ccc(C=O)cc2)CC1
- inhibition [2]: 19.8%

SMILES: CN(C)c1ccc(C(=O)Nc2cc(Cl)cc(C(=O)NC(C)(C)CO)c2)nc1
- inhibition (PRVABC59, Concentration 49.5 uM, Number of replicates 2.0, Standard deviation 3.9613998246279105 %): -1.53%
- inhibition (PRVABC59, Concentration 99.01 uM, Number of replicates 2.0, Standard deviation 2.7948399639930708 %): 0.849%

SMILES: Cc1cc(CO)c2cccc(NC(=O)c3cccc(Cn4cncn4)c3)c2n1
- inhibition (PRVABC59, Concentration 49.95 uM, Number of replicates 2.0, Standard deviation 2.574308180740061 %): -0.138%
- inhibition (PRVABC59, Concentration 99.9 uM, Number of replicates 2.0, Standard deviation 1.9018768762288814 %): 11.1%

SMILES: Cc1cnccc1NC(=O)c1ccccc1-c1nc(C(C)C)no1
- inhibition (PRVABC59, Concentration 49.5 uM, Number of replicates 2.0, Standard deviation 0.2610834999883118 %): -0.098%
- inhibition (PRVABC59, Concentration 99.01 uM, Number of replicates 2.0, Standard deviation 1.3020487023400833 %): -0.148%
- inhibition (PRVABC59, Concentration 198.0 uM, Number of replicates 2.0, Standard deviation 1.8545350914642316 %): 0.672%

SMILES: O=C(c1cc(Cl)ccc1NS(=O)(=O)c1ccc(Oc2ccccc2Cl)cc1)N1CCN(c2ccc(Br)cn2)CC1
- inhibition [1]: 18.6%

SMILES: O=C(NCCc1ccc(Cl)cc1Cl)c1cc(Cl)ccc1NS(=O)(=O)c1ccc(Oc2ccccc2Cl)cc1
- inhibition [1]: 27.1%

SMILES: CN1CCN(C(=O)C2CCN(C(=O)C3CCN(c4ccc(C=O)cc4)CC3)CC2)CC1
- inhibition [2]: 21.1%

SMILES: O=Cc1ccc(N2CCC(C(=O)N3CCC(N4CCCC4=O)CC3)CC2)cc1
- inhibition [2]: 23.2%

SMILES: O=C(Nc1cc(Cl)ccc1Br)c1cc(Cl)ccc1NS(=O)(=O)c1ccc(Oc2ccccc2Cl)cc1
- inhibition [1]: 24.1%

SMILES: O=C(Nc1ccc([N+](=O)[O-])cc1)c1cc(Cl)ccc1NS(=O)(=O)c1ccc(Oc2ccccc2Cl)cc1
- inhibition [1]: 29.8%

SMILES: O=C(Nc1ccc(Oc2ccc(Cl)cc2)cc1)c1cc(Cl)ccc1NS(=O)(=O)c1ccc(Oc2ccccc2Cl)cc1
- inhibition [1]: 14.2%

SMILES: O=C(Nc1ccc([N+](=O)[O-])c2ccccc12)c1cc(Cl)ccc1NS(=O)(=O)c1ccc(Oc2ccccc2Cl)cc1
- inhibition [1]: 22.7%

SMILES: O=C(Nc1ccc(Oc2ccccc2Cl)cc1)c1cc(Cl)ccc1NS(=O)(=O)c1ccc(Oc2ccccc2Cl)cc1
- inhibition [1]: 19.7%

SMILES: O=C(Nc1cc(Cl)cc(Cl)c1O)c1cc(Cl)ccc1NS(=O)(=O)c1ccc(Oc2ccccc2Cl)cc1
- inhibition [1]: 74.3%

SMILES: O=C(Nc1cc(Cl)cc([N+](=O)[O-])c1O)c1cc(Cl)ccc1NS(=O)(=O)c1ccc(Oc2ccccc2Cl)cc1
- inhibition [1]: 92.4%

SMILES: O=C(Nc1ccc2ccccc2c1O)c1cc(Cl)ccc1NS(=O)(=O)c1ccc(Oc2ccccc2Cl)cc1
- inhibition [1]: 14%

SMILES: CCCOc1ccc(NC(=O)c2cc(Cl)ccc2NS(=O)(=O)c2ccc(Oc3ccccc3Cl)cc2)cc1
- inhibition [1]: 43.9%

SMILES: O=C(Nc1ccccc1)c1cc(Cl)ccc1NS(=O)(=O)c1ccc(Oc2ccccc2Cl)cc1
- inhibition [1]: 54.2%

SMILES: CC(=O)Nc1ccc(NC(=O)c2cc(Cl)ccc2NS(=O)(=O)c2ccc(Oc3ccccc3Cl)cc2)cc1
- inhibition [1]: 63.1%

SMILES: O=C(Nc1ccc(O)cc1[N+](=O)[O-])c1cc(Cl)ccc1NS(=O)(=O)c1ccc(Oc2ccccc2Cl)cc1
- inhibition [1]: 32.2%
